Screen size: about 5,500 compounds; about 2,000 (36%) were called active. About 18% were inconclusive and are not listed. Rule as the data show it: active = normalized growth mostly below about 0.91 (no sharp cut-off); inconclusive = no clear call, values can overlap the other calls; inactive = mostly above about 0.92. This is one part of the list.
Assay: chemical genetic growth profiling, strain panel (AID 1159580);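 also: tested at 20 µM; growth read once vehicle control cultures reached saturation at 30 °C; 1 = growth at the plate median or of vehicle wells; lower values mean less growth of the strain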
Details: S. cerevisiae deletion strains, growth OD

Measured: normalized growth

C[C@@H]1O[C@H](C[N+](C)(C)C)C[C@H]1O
inactive: locus YAL013W, strain DEP1, active compounds read low 1.01 | locus YAL040C, strain CLN3, active compounds read low 1 | locus YCL061C, strain MRC1 (second series), active compounds read low 1.01 | locus YDR363W, strain ESC2, active compounds read low 0.993 | locus YER002W, strain NOP16, active compounds read low 1.02 | locus YMR263W, strain SAP30, active compounds read low 1.01 | locus YNL128W, strain TEP1, active compounds read low 1 | locus YNL153C, strain GIM3, active compounds read low 1.02 | locus YNL175C, strain NOP13, active compounds read low 1.01 | locus YNL197C, strain WHI3, active compounds read low 1.01 | locus YNL224C, strain SQS1, active compounds read low 1.01 | locus YOR083W, strain WHI5 (second series), active compounds read low 1.01 | locus YPL241C, strain CIN2, active compounds read low 1.01

CC(C)CCCC1(C)C=Cc2c(O)c3c(c(CCC(C)C)c2O1)OC12C(CC4CC1C(C)(C)OC2(CCC(C)C(=O)O)C4O)C3=O (stereo not drawn)
inactive: locus YAL021C, strain ccr4, active compounds read low 1 | locus YAL026C, strain drs2, active compounds read low 0.991 | locus YAL030W, strain snc1, active compounds read low 1 | locus YBL061C, strain skt5, active compounds read low 0.996 | locus YBR009C, strain hhf1, active compounds read low 0.992 | locus YBR023C, strain chs3, active compounds read low 0.998 | locus YBR171W, strain sec66, active compounds read low 0.991 | locus YBR231C, strain swc5, active compounds read low 0.997 | locus YBR279W, strain paf1, active compounds read low 0.994 | locus YCL011C, strain gbp2, active compounds read low 0.994 | locus YCL016C, strain dcc1, active compounds read low 0.989 | locus YCL061C, strain MRC1, active compounds read low 0.986 | locus YCL069W, strain vba3, active compounds read low 0.998 | locus YCR088W, strain abp1, active compounds read low 0.997 | locus YDL005C, strain med2, active compounds read low 0.985 | locus YDL040C, strain nat1, active compounds read low 0.995 | locus YDR001C, strain nth1, active compounds read low 0.998 | locus YDR069C, strain doa4, active compounds read low 0.988 | locus YDR159W, strain sac3, active compounds read low 0.991 | locus YDR195W, strain ref2 1.01 | locus YDR297W, strain sur2, active compounds read low 0.998 | locus YDR334W, strain swr1, active compounds read low 0.975 | locus YDR335W, strain msn5, active compounds read low 0.995 | locus YDR392W, strain spt3, active compounds read low 0.925 | locus YEL003W, strain gim4, active compounds read low 0.982 | locus YEL037C, strain rad23, active compounds read low 1.03 | locus YEL061C, strain CIN8 (second series), active compounds read low 0.996 | locus YER015W, strain faa2, active compounds read low 1 | locus YER016W, strain bim1, active compounds read low 0.99 | locus YER111C, strain swi4, active compounds read low 1.02 | locus YER155C, strain BEM2 (second series), active compounds read low 1.01 | locus YFR010W, strain ubp6, active compounds read low 0.986 | locus YGL167C, strain pmr1, active compounds read low 0.988 | locus YGL173C, strain kem1, active compounds read low 0.991 | locus YGL227W, strain vid30, active compounds read low 1.01 | locus YGL240W, strain doc1, active compounds read low 0.979 | locus YGL253W, strain hxk2, active compounds read low 1 | locus YHR013C, strain ard1, active compounds read low 1.02 | locus YHR027C, strain rpn1, active compounds read low 1 | locus YHR030C, strain SLT2, active compounds read low 0.966 | locus YHR079C, strain IRE1, active compounds read low 0.971 | locus YHR142W, strain chs7, active compounds read low 1.01 | locus YJL092W, strain hpr5, active compounds read low 0.988 | locus YJL095W, strain BCK1 (second series), active compounds read low 1 | locus YJL095W, strain BCK1, active compounds read low 0.987 | locus YJL115W, strain asf1, active compounds read low 0.996 | locus YJL129C, strain trk1, active compounds read low 0.958 | locus YJL154C, strain vps35, active compounds read low 0.994 | locus YJL164C, strain tpk1, active compounds read low 0.982 | locus YJL166W, strain qcr8, active compounds read low 0.996 | locus YJL187C, strain SWE1, active compounds read low 0.997 | locus YJR066W, strain TOR1, active compounds read low 0.919 | locus YKL160W, strain elf1, active compounds read low 1 | locus YKR026C, strain gcn3, active compounds read low 1 | locus YKR091W, strain srl3, active compounds read low 0.998 | locus YLL001W, strain dnm1, active compounds read low 1 | locus YLL026W, active compounds read low 0.997 | locus YLL041C, strain sdh2, active compounds read low 0.995 | locus YLR027C, strain aat2, active compounds read low 0.999 | locus YLR113W, strain HOG1, active compounds read low 0.941 | locus YLR221C, strain rsa3, active compounds read low 0.989 | locus YLR258W, strain gsy2, active compounds read low 0.998 | locus YLR262C, strain YPT6 (second series), active compounds read low 0.919 | locus YLR320W, strain mms22, active compounds read low 0.99 | locus YLR342W, strain FKS1, active compounds read low 1 | locus YLR357W, strain rsc2, active compounds read low 1.04 | locus YLR370C, strain arc18, active compounds read low 0.999 | locus YLR384C, strain iki3, active compounds read low 0.992 | locus YML120C, strain ndi1, active compounds read low 0.997 | locus YMR058W, strain fet3, active compounds read low 0.986 | locus YMR125W, strain sto1, active compounds read low 0.991 | locus YMR129W, active compounds read low 0.993 | locus YMR205C, strain PFK2, active compounds read low 0.955 | locus YMR231W, strain pep5, active compounds read low 0.986 | locus YNL071W, strain lat1, active compounds read low 0.969 | locus YNL183C, strain NPR1, active compounds read low 0.92 | locus YNL209W, strain ssb2, active compounds read low 0.99 | locus YNL248C, strain rpa49, active compounds read low 1.01 | locus YNL322C, strain KRE1 (second series), active compounds read low 1.01 | locus YNR049C, strain mso1, active compounds read low 1.01 | locus YOR001W, strain rrp6, active compounds read low 0.983 | locus YOR070C, strain gyp1, active compounds read low 0.995 | locus YOR080W, strain dia2, active compounds read low 1 | locus YOR083W, strain WHI5, active compounds read low 0.99 | locus YOR106W, strain vam3, active compounds read low 0.996 | locus YOR231W, strain MKK1, active compounds read low 0.964 | locus YOR265W, strain rbl2, active compounds read low 1 | locus YOR270C, strain vph1, active compounds read low 0.955 | locus YOR290C, strain snf2, active compounds read low 0.995 | locus YPL051W, strain arl3, active compounds read low 0.98 | locus YPL078C, strain atp4, active compounds read low 1 | locus YPL106C, strain sse1, active compounds read low 1 | locus YPL240C, strain hsp82, active compounds read low 1.01 | locus YPL256C, strain CLN2, active compounds read low 0.985
active: locus YDR137W, strain rgp1, active compounds read low 0.815

From PubChem BioAssay AID1159580 (chemical genetic matrix, 2015)
